Screens as filed in PubChem BioAssay.
Compounds with a hit are over-represented: about 19% of the library has one in this group of screens.
HT1080 IDH1KD tx = kills HT-1080 cells with IDH1 knockdown; HT-1080 IDH1 knockdown viability, ATP luminescence, 48 h; Potency, µM (titrated, usually from 46.1 µM), without a hit: at the highest dose activity, negative = toxicity, hits mostly cytotoxic; actives 2% (n = 360,000); AID 686971;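 note: 0% = DMSO wells and -100% = cell-free medium wells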
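HT-1080-IDH1KD cells (IDH1 knocked down), 750/well in RPMI with 5% FBS, treated with compound 48 h at 37 degrees C. Viability by CellTiter-Glo luminescence, normalised to DMSO and no-cell wells; concentration-response curves classed.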
HT1080-NT tox = kills 2HG-producing HT-1080-NT fibrosarcoma cells; HT-1080-NT fibrosarcoma viability, CellTiter-Glo ATP luminescence, 48 h; Potency, µM (highest dose often 46.1 µM), for inactives: at the highest dose activity, negative = less viability, most hits filed as cytotoxic; actives 1.6% (n = 360,000); AID 686970;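 note: NT is the 2HG producing partner of a matched IDH1 knockdown line; 0% = DMSO-treated cells and -100% = media-only wells without cells; nearly all actives have a fitted effect of over 55% in size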
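Viability of the 2HG-overproducing fibrosarcoma line after 48 hours of compound exposure at 37 degrees C was determined by luminescence with CellTiter-Glo, and concentration-effect curves were then fitted and categorized.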
DT40 TDP1 CPT = DT40-hTDP1 cell growth loss with CPT; chicken DT40 Tdp1-/-;hTDP1 cells + 20 nM CPT, ATP luminescence, 48 h; Potency, µM (doses to about 46.2 µM), inactives show at the top dose activity change, negative = growth inhibition, usual class: inhibitors; actives 12% (n = 420,000); AID 686979; note: nearly all actives have a fitted effect of over 55% in size
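Chicken DT40 Tdp1-/- cells stably complemented with human TDP1 were seeded at 400 cells/well in medium containing 20 nM camptothecin, exposed to pin-transferred compounds, and grown at 37 °C for at least 48 hr. Viability was read as ATP luminescence.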
KB-V1 cytotox = KB-V1 MDR subline cytotoxicity. Potency, µM (titrated, usually from 46.1 µM), hits mostly cytotoxic. actives 3.4% (n = 400,000). KB-V1 MDR cells viability, CellTiter-Glo, 72 h; note: nearly all actives have a fitted effect of over 60% in size
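qHTS viability screen in drug-selected KB-V1 MDR cells: 72 h compound treatment at 37 degrees C, ATP luminescence end point.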
DT40 TDP1 no CPT = qHTS for Inhibitors of human tyrosyl-DNA phosphodiesterase 1 (TDP1): qHTS in cells in absence of CPT. DT40 Tdp1-/- hTDP1 cells, no CPT, ATP luminescence, 48 h. Potency, µM (series often up to 46.2 µM), inactives show top-dose activity change, negative = growth inhibition, actives largely listed as inhibitors. actives 15% (n = 420,000). AID 686978, 2013; note: nearly all actives have a fitted effect of over 55% in size
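Luminescent ATP content (CellTiter-Glo) served as the growth readout. Knockout chicken DT40 cells expressing human TDP1 were exposed to compounds without camptothecin for a minimum 48 hr at 37 °C.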
KB-3-1 tox = KB-3-1 parental cell cytotoxicity; AID 1347075; actives 1.4% (n = 400,000); Potency, µM (titrated, usually from 46.1 µM), usual class: cytotoxic; KB-3-1 viability, CellTiter-Glo ATP luminescence, 72 h; note: nearly all actives have a fitted effect of over 60% in size
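Multi-concentration cytotoxicity screen in KB-3-1 cells grown in DMEM lacking phenol red with 10% FBS. After 72 h at 37 °C with compound, ATP-dependent luminescence was recorded.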
Active calls of the source: *. Calls come from the whole dose curve; as a rule, active = well fitted curve in the direction sought with a large enough effect; inconclusive = small, poorly fitted or top-dose-only effect, or another doubt; inactive = no such curve, though single readings can be large; an effect the other way counts as inactive or inconclusive. Unless noted, % is set by controls: 0 for no effect and ±100 for the full control effect; potency is the fitted concentration of half-maximal effect.

`CCCn1c(=O)c2ccccc2n2c(SCC(=O)N3CCc4ccccc4C3)nnc12` gave HT1080 IDH1KD tx -3%, HT1080-NT tox 1%, DT40 TDP1 CPT inconclusive, KB-V1 cytotox 2.9µM*, DT40 TDP1 no CPT inconclusive and KB-3-1 tox inactive.
O=C(c1cccnc1)N1CCCC(Nc2ccc(F)cc2)C1 (configuration not stated) was read as HT1080 IDH1KD tx 1%, HT1080-NT tox 13%, DT40 TDP1 CPT -16%, KB-V1 cytotox inactive, DT40 TDP1 no CPT 22% and KB-3-1 tox inactive.
CC1CCN(C(=S)c2cn(Cc3cccc(F)c3)c3ccccc23)CC1 was read as HT1080 IDH1KD tx -11%, HT1080-NT tox -17%, DT40 TDP1 CPT -21%, KB-V1 cytotox inactive, DT40 TDP1 no CPT inconclusive and KB-3-1 tox inactive.
Screening CCc1ccc(CNC(=O)c2cc(=O)[nH]c3ccc(S(=O)(=O)N4CCCCC4)cc23)cc1 returned DT40 TDP1 CPT -2% and DT40 TDP1 no CPT 5%.
For CN(C)c1cccc(CNC(=O)c2csc([C@@H]3O[C@H](CO)[C@@H](O)[C@H]3O)n2)c1 the results were HT1080 IDH1KD tx 0%, HT1080-NT tox 25%, DT40 TDP1 CPT 13µM*, KB-V1 cytotox inactive, DT40 TDP1 no CPT 12µM* and KB-3-1 tox inactive.
`COc1ccc(OCC(=O)N/N=C/c2ccc(O[C@@H]3O[C@H](CO)[C@@H](O)[C@H](O)[C@H]3O)cc2)cc1` gave HT1080 IDH1KD tx 1.6µM*, HT1080-NT tox inconclusive, DT40 TDP1 CPT -2%, KB-V1 cytotox inactive, DT40 TDP1 no CPT -6% and KB-3-1 tox 3.7µM*.
CNc1cc[n+](C)c2ccccc12 was read as DT40 TDP1 CPT -2%, KB-V1 cytotox inconclusive, DT40 TDP1 no CPT -20% and KB-3-1 tox inactive.
Screening Cc1ccccc1S(=O)(=O)N(CC(O)CN1C(=O)NC(C)(C)C1=O)c1ccccc1 (configuration not stated) returned HT1080 IDH1KD tx 11%, HT1080-NT tox 5%, DT40 TDP1 CPT -6%, KB-V1 cytotox inactive, DT40 TDP1 no CPT -12% and KB-3-1 tox inactive.
COCCCNC(=O)C1CCN(C(=O)c2cc3sccc3n2Cc2ccc(Cl)cc2)CC1 was read as DT40 TDP1 CPT 13µM*, KB-V1 cytotox inconclusive, DT40 TDP1 no CPT 21µM* and KB-3-1 tox inactive.
Screening O=C(CSc1nc(-c2ccccc2)ns1)NCC1CCCO1 (configuration not stated) returned HT1080 IDH1KD tx 11%, HT1080-NT tox -1%, DT40 TDP1 CPT -23%, KB-V1 cytotox inactive, DT40 TDP1 no CPT -2% and KB-3-1 tox inactive.
COc1cc(CNC2CCCc3ccccc32)cc(OC)c1OC (configuration not stated) was read as HT1080 IDH1KD tx -4%, HT1080-NT tox -11%, DT40 TDP1 CPT inconclusive, KB-V1 cytotox inactive, DT40 TDP1 no CPT 21µM* and KB-3-1 tox inactive.
For CCNS(=O)(=O)c1ccc(CCC(=O)NCc2ccccc2)cc1 the results were HT1080 IDH1KD tx 11%, HT1080-NT tox 4%, DT40 TDP1 CPT -6%, KB-V1 cytotox inactive, DT40 TDP1 no CPT -4% and KB-3-1 tox inactive.
`O=C(C(Sc1ccccc1)c1ccccc1)N1CCOCC1` (configuration not stated) gave HT1080 IDH1KD tx 12%, HT1080-NT tox 12%, DT40 TDP1 CPT 7%, KB-V1 cytotox 18µM*, DT40 TDP1 no CPT 9% and KB-3-1 tox inactive.
For COc1ccccc1N1CCN(S(=O)(=O)c2cc(-c3cc(C)no3)ccc2C)CC1 the results were DT40 TDP1 CPT 21µM*, KB-V1 cytotox inactive, DT40 TDP1 no CPT 18µM* and KB-3-1 tox inactive.
For O=C1c2cccc(OCC(=O)N3CCCc4ccccc43)c2CCN1Cc1ccc(Br)cc1 the results were HT1080 IDH1KD tx inconclusive, HT1080-NT tox -27%, DT40 TDP1 CPT 18µM*, KB-V1 cytotox 18µM*, DT40 TDP1 no CPT 18µM* and KB-3-1 tox 18µM*.
